Compound activity: PubChem, National Center for Advancing Translational Sciences (NCATS)
Shiga toxin inh – A qHTS for Small Molecule Inhibitors of Shiga Toxin | Vero cells, Shiga toxin protein synthesis inhibition reporter | inhibition, % at 38.7 µM | 290,000 compounds, 9.2% hits; in the data active = inhibition mostly above about 28%, no sharp cut-off; inactive = mostly below about 43%; note: 0% is about no effect
Marburg entry inh – qHTS for inhibitors of binding or entry into cells for Marburg Virus. Marburg virus pseudotyped entry inhibition, cell reporter. AID 540276, 2011. Potency, µM (top dose mostly 37.8 µM), for the others: at the highest dose activity change, negative = inhibition, most hits filed as inhibitors. 300,000 compounds, 1.8% hits; calls by dose curve; tested in HEK293 cells; note: potency is the fitted concentration of half-maximal effect; % is set by controls: 0 for no effect and ±100 for the full control effect
HCV inh – qHTS Assay for Inhibitors of Hepatitis C Virus (HCV); Huh7.5.1 HCVcc-Cre infection, luciferase reporter, 44 h; Potency, µM (highest dose often 41.8 µM), for the others: top-dose activity change, negative = inhibition, hits mostly inhibitors; 340,000 compounds, 3.4% hits; AID 651820, 2012; active = well fitted inhibition curve with a large enough effect; inconclusive = small, poorly fitted or top-dose-only effect, or another doubt; inactive = no such curve, though single readings can be large or run the other way; note: potency is the fitted concentration of half-maximal effect; % is set by controls: 0 for no effect and ±100 for the full control effect
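Reporter virus HCVcc-Cre (~0.5 moi) infects cells exposed to compound; seeding density 1,000 cells/well with 4 h settling beforehand. Luminescence, 15 sec read, taken 44 h post-infection following a 15 min RT substrate incubation.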
CHX counter – Cycloheximide Counterscreen for Small Molecule Inhibitors of Shiga Toxin | cell reporter, cycloheximide protein synthesis inhibition counterscreen | max response, % | 300,000 compounds, 12% hits | AID 2314, 2010; in the data active = max response mostly above about 13%, no sharp cut-off; inactive = mostly below about 14%; note: read at 38.3 µM for the half of the compounds with a filed dose; 0% is about no effect
LASV entry inh – qHTS for Inhibitors of binding or entry into cells for Lassa Virus; Lassa virus pseudotype entry inhibition, cell reporter; Potency, µM (top dose mostly 37.9 µM), inactives show at the top dose activity change, negative = inhibition, usual class: inhibitors; 300,000 compounds, 1.2% hits; calls by dose curve; tested in HEK293 cells; note: potency is the fitted concentration of half-maximal effect; % is set by controls: 0 for no effect and ±100 for the full control effect; nearly all actives have a fitted effect of over 50% in size
FMDV antiviral – High Throughput Screening for Foot and Mouth Disease Virus Antivirals. Potency, µM (doses to about 57.9 µM), without a hit: at the highest dose activity change, negative = inhibition, usual class: inhibitors. 410,000 compounds, 1.2% hits. AID 1159524, 2015. FMDV antiviral cell-based qHTS; calls by dose curve; tested in HEK293T cells; note: read-out not given here; potency is the fitted concentration of half-maximal effect; % is set by controls: 0 for no effect and ±100 for the full control effect; nearly all actives have a fitted effect of over 45% in size
* hit, by the source's call; [ ] = remark or other dose. Hits are enriched below; roughly 13% of the tested compounds scored in any of these assays.

For Cc1cccc(C2=NN(c3ccccc3)[C@@H](C(=O)N3CCOC3=O)[C@@H]2C)c1 the results were Shiga toxin inh inactive, HCV inh inconclusive, CHX counter 5.5 and FMDV antiviral -16.8%.
`O=C(NCc1ccco1)c1sc2cc(Cl)ccc2c1Cl` gave Shiga toxin inh 57.7*, Marburg entry inh 28.9%, HCV inh inconclusive, CHX counter 33.6* and LASV entry inh inconclusive.
For Cc1cccc(/C(N)=N/OC(=O)Cc2cccs2)c1 the results were Shiga toxin inh 96.4*, Marburg entry inh 2.0%, HCV inh 2.7%, CHX counter 68.4*, LASV entry inh 11.3% and FMDV antiviral 73.6%.
O=c1cc(-c2ccc3c(c2)OCO3)oc2ccccc12 was read as Shiga toxin inh 35.1, Marburg entry inh -2.2%, HCV inh 3.7%, CHX counter 21.3* and LASV entry inh 20.4%.
`O=C(CCN1C(=O)C2C3CCC(C3)C2C1=O)Nc1ccc([N+](=O)[O-])cc1` (centres undefined) gave Shiga toxin inh 28.8, Marburg entry inh 3.3%[46.1 µM], HCV inh -4.9%, CHX counter 3.6, LASV entry inh 7.5% and FMDV antiviral 0.8%.
NS(=O)(=O)c1cc(C(=O)Nc2ccc3c(c2)CCC3)ccc1Cl was read as Shiga toxin inh 89.1*, Marburg entry inh inconclusive, HCV inh inconclusive, CHX counter 20.1*, LASV entry inh inconclusive and FMDV antiviral 11.4%.
`O=C(Nc1cccc(C2OCCCO2)c1)c1cccs1` gave Shiga toxin inh 34.1, Marburg entry inh inconclusive, HCV inh 0.2%, CHX counter 8.8, LASV entry inh 4.7% and FMDV antiviral 6.8%.
CC(=O)Nc1nonc1NC(=O)CSc1ccccn1 was read as Shiga toxin inh -28.9, Marburg entry inh 24.4%, HCV inh 16.3%, CHX counter -5.0, LASV entry inh 16.2% and FMDV antiviral 19.1%.
Screening O=c1/c(=C\c2ccc3c(c2)OCO3)sc2n1CCCN=2 returned Shiga toxin inh 50.2*, Marburg entry inh inconclusive, HCV inh -22.4%, CHX counter 28.3*, LASV entry inh 0.8% and FMDV antiviral -0.7%.
For COc1ccc(NC(=O)c2ccc(NC(=O)c3cccnc3)cc2)cc1 the results were FMDV antiviral -14.8%.
CCn1c(C)c(C)c2cc(C(=O)Nc3cccc(Cl)c3)ccc21 was read as Shiga toxin inh 37.0, Marburg entry inh inconclusive, HCV inh 2µM*, CHX counter 20.7*, LASV entry inh -21.3% and FMDV antiviral 1.2%.
`CCOC(=O)N1CCN(Cc2ccc3c(c2)CN(C(=O)c2ccc4ncccc4c2)CCO3)CC1` gave FMDV antiviral 28.2µM*.
Screening COCCn1c(C)cc(C(=O)CN2CCCCC2)c1C returned Shiga toxin inh 19.6, Marburg entry inh 2.7%[46.1 µM], HCV inh -3.7%, CHX counter 13.3, LASV entry inh 18.7%[46.1 µM] and FMDV antiviral 5.5%.
CCOC(=O)c1c(C)[nH]c(C(=O)OCc2ccccc2F)c1C was read as Shiga toxin inh 115.5*, Marburg entry inh inconclusive, HCV inh inconclusive, CHX counter 49.7*, LASV entry inh 10µM* and FMDV antiviral 26.3%.
For O=C(Nc1ccc(Cl)c(S(=O)(=O)N2CCOCC2)c1)c1ccc2c(c1)OCCO2 the results were Shiga toxin inh 46.8*, Marburg entry inh inconclusive, HCV inh 10µM*, CHX counter 24.4*, LASV entry inh inconclusive and FMDV antiviral -23.1%.
Screening CN(C)c1cccc(C(=O)OCC(=O)Nc2ccccc2-c2ccccc2)c1 returned Shiga toxin inh 6.4, Marburg entry inh -23.0%, HCV inh inconclusive, CHX counter -3.4, LASV entry inh 1.1% and FMDV antiviral inconclusive.
`COC(=O)c1sc(NC(=O)COc2c(C)cccc2C)nc1C` gave Shiga toxin inh -19.5, Marburg entry inh inconclusive, HCV inh inconclusive, CHX counter 0.4, LASV entry inh -9.6% and FMDV antiviral -10.8%.
For Cc1cc(C(=O)COc2ccccc2C(N)=O)c(C)n1C1CC1 the results were Shiga toxin inh 106.5, HCV inh inconclusive, CHX counter 40.0* and FMDV antiviral 15.8%.
`CC(C)CN1CCN(Cc2cnc(-c3ccc(Cl)cc3)nc2)CC1CCO` (centres undefined) gave Shiga toxin inh 110.6, HCV inh inconclusive, CHX counter 13.2* and FMDV antiviral 11.1%.
CCOc1ccccc1NC(=O)C1CCN(C(=O)Cc2ccccc2)CC1 was read as Shiga toxin inh -9.3, Marburg entry inh 2.3%[46.1 µM], HCV inh 2.24µM*, CHX counter -0.6, LASV entry inh inconclusive and FMDV antiviral -2.3%.
Cc1nnc(NC(=O)c2ccc(F)c(S(=O)(=O)N3CCCCC3)c2)s1 was read as Shiga toxin inh -4.6, Marburg entry inh -11.1%, HCV inh 40.0%, CHX counter -1.7, LASV entry inh inconclusive and FMDV antiviral inconclusive.
Cc1ccc2nc(SCc3ccc([N+](=O)[O-])cc3)[nH]c2c1 was read as Shiga toxin inh 73.2*, Marburg entry inh -20.6%, HCV inh inconclusive, CHX counter 40.4*, LASV entry inh 6.4% and FMDV antiviral -11.5%.
Screening N#Cc1c(N2CCN(c3ccc([N+](=O)[O-])cc3)CC2)[n+](=O)c2ccc(Cl)cc2n1[O-] returned Marburg entry inh inconclusive, HCV inh inconclusive, LASV entry inh 10µM* and FMDV antiviral inconclusive.
CCN(C(=O)COc1cccc(-n2cnnn2)c1)C1CCS(=O)(=O)C1 (centres undefined) was read as Marburg entry inh 6.2%[46.1 µM], HCV inh 18.6%, LASV entry inh 7.5%[46.1 µM] and FMDV antiviral inconclusive.
Screening CCOC(=O)c1c2n(c3ccc(O)cc13)CCCCC2 returned Shiga toxin inh -7.3, Marburg entry inh inconclusive, HCV inh inconclusive, CHX counter -4.1, LASV entry inh -15.0% and FMDV antiviral inconclusive.
COc1cc(/C=C2\CC(C(C)(C)C)C/C(=C\c3cc(OC)c(OC)c(OC)c3)C2=O)cc(OC)c1OC (centres undefined) was read as Shiga toxin inh 33.7, HCV inh 2.51µM*, CHX counter 9.0 and FMDV antiviral 14.1µM*.
CCC(=O)Nc1ccc(C(=O)OCc2ccccc2Cl)cc1 was read as Shiga toxin inh 18.1, Marburg entry inh -17.6%, HCV inh -13.6%, CHX counter 33.4*, LASV entry inh inconclusive and FMDV antiviral 35.1%.
CC(C)C(=O)Nc1cccc(NC(=S)NC(=O)c2ccc3c(c2)OCO3)c1 was read as Shiga toxin inh -19.7, Marburg entry inh 18.7%, HCV inh -7.2%, CHX counter -2.7, LASV entry inh inconclusive and FMDV antiviral 45.6%.
COc1cccc(-c2cc(C(=O)N3C(C)CCCC3C)no2)c1 (centres undefined) was read as Shiga toxin inh 72.1*, Marburg entry inh inconclusive, HCV inh -1.9%, CHX counter 99.6*, LASV entry inh -7.2% and FMDV antiviral 80.8%.
